Only some compounds are listed: those with a hit (about 2.4% of all), similar ones and a draw of the others.
Pol beta inh = inhibitors of human DNA polymerase beta; P06746; Pol beta primer extension/strand displacement, fluorescence kinetic; Potency, µM (series often up to 114 µM), usual class: inhibitors; 340,000 tested, 1.3% active; AID 485314
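Enzyme-only controls used 10 nM Pol beta; buffer lacking enzyme served as negative control. Compound preincubated 15 min, then 50 nM substrate added; 0 and 10 min reads at room temperature.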
Pol iota inh = inhibitors of human DNA polymerase iota; 390,000 tested, 1% active; Potency, µM (series often up to 115 µM), actives largely listed as inhibitors; AID 588590; Pol iota fluorescent replication assay, 10 min
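Fluorescent replication assay read twice, at 0 min and 10 min after adding 50 nM (final) substrate. Enzyme (10 nM) and compounds were first incubated 15 min at room temperature; enzyme-free buffer wells were negative controls.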
PGK inhibitor = blocks T. brucei phosphoglycerate kinase; P07378; PGK/GAPDH coupled, Kinase-Glo luminescence, 60 min; Potency, µM (highest dose often 57.5 µM), most hits filed as inhibitors; 380,000 tested, 0.043% active; note: nearly all actives have a fitted effect of over 60% in size
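Recombinant glycosomal PGK reaction used 1,3-bisphosphoglycerate generated in-well by GAPDH (100nM final) in 100mM TEA pH 7.6, 5mM MgCl2, 0.01% Tween-20. After 60 minutes at room temperature, ATP was read by Kinase-Glo Plus luminescence end-point.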
Pol eta inh-1 = DNA polymerase eta (human) inhibition; Q9Y253; recombinant Pol eta, fluorescent DNA replication assay; Potency, µM (top dose mostly 114 µM), most hits filed as inhibitors; 390,000 tested, 1.2% active; AID 588591
Target sequence (Q9Y253 whole entry, looked up): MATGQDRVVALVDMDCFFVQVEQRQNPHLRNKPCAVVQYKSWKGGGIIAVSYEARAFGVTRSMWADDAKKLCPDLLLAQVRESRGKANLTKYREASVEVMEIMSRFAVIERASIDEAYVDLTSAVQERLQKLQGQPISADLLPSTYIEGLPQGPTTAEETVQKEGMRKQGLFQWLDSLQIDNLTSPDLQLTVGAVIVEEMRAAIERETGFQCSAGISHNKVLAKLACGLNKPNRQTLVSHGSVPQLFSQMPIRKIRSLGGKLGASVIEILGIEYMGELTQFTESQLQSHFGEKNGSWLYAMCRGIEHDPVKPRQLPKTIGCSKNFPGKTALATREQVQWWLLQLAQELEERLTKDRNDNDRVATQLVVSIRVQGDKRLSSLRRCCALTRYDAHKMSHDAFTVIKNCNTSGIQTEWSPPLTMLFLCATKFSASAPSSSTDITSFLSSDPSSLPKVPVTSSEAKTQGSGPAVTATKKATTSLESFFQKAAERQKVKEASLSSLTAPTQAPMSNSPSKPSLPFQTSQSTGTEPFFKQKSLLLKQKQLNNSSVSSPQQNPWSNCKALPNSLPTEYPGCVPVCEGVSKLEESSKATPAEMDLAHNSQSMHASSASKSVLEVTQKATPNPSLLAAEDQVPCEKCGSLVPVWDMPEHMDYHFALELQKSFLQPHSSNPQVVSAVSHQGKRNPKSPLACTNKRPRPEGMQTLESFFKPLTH
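Pol eta (10 nM) was preincubated with compounds for 15 min at room temperature, after which fluorescent replication substrate (50 nM final) was added to start the reaction. Fluorescence was read kinetically at 0 and 10 min.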
FEN1 inh-1 = inhibitors of human flap endonuclease 1 | P39748 | Recombinant FEN1 flap cleavage, fluorescence, 15 min | Potency, µM (top dose mostly 114 µM), usual class: inhibitors | 390,000 tested, 0.35% active | AID 588795; note: nearly all actives have a fitted effect of over 65% in size
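Recombinant FEN1 (10 nM) was preincubated with pin-transferred compounds for 15 min at room temperature, then flap DNA substrate (50 nM final) was added. Plates were read at 0 and 15 min, and normalized concentration–response data were fitted to a four-parameter Hill equation.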
Pol kappa inh-1 = DNA polymerase kappa (human) inhibition; Q9UBT6; purified Pol kappa, fluorescent DNA synthesis assay, 10 min; Potency, µM (titrated, usually from 107 µM), most hits filed as inhibitors; 400,000 tested, 0.53% active
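Here, compound and 10 nM enzyme are combined for 15 min at room temperature; adding 50 nM substrate (final) starts DNA synthesis, tracked by fluorescence at 0 and 10 min against buffer-only wells.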
TbPGK inh = validation of Trypanosoma brucei phosphoglycerate kinase inhibitors; Potency, µM (top dose mostly 57.5 µM), actives largely listed as inhibitors; 500 tested, 79% active; TbPGK coupled GAPDH assay, Kinase-Glo luminescence; shares compounds with Pol kappa inh-1; note: nearly all actives have a fitted effect of over 65% in size
Pol iota confirm = Inhibitors of human DNA polymerase iota, confirmation; shares compounds with Pol kappa inh-1; Pol iota primer extension, TAMRA/BHQ fluorescence; Potency, µM, usual class: inhibitors; 1,500 tested, 77% active; AID 720496
Pol kappa inh-2 = confirmation of human DNA polymerase kappa inhibitors; Potency, µM, hits mostly inhibitors; AID 720501; shares compounds with Pol eta inh-1; purified Pol-kappa, fluorescent strand-displacement substrate; 920 tested, 76% active
Pol eta inh-2 = Pol eta (human) inhibition, cherry-pick confirmation; shares compounds with Pol eta inh-1; Pol eta primer extension, TAMRA/BHQ fluorescence, 10 min; Potency, µM, actives largely listed as inhibitors; 2,600 tested, 64% active; AID 720502
FEN1 inh-2 = FEN1 inhibition, cherry-pick retest. shares compounds with FEN1 inh-1. FEN1 flap cleavage, TAMRA/BHQ2 fluorogenic DNA substrate. Potency, µM, most hits filed as inhibitors. 880 tested, 79% active; note: nearly all actives have a fitted effect of over 60% in size
Of the large screens only hits and unclear results are named; the others gave an inactive call (follow-up assays come after a bar, where shown). Calls come from the whole dose curve; as a rule, active = well fitted curve in the direction sought with a large enough effect; inconclusive = small, poorly fitted or top-dose-only effect, or another doubt; inactive = no such curve, though single readings can be large; an effect the other way counts as inactive or inconclusive.

O=c1[nH]c(=S)[nH]c2c1C(c1ccc(Br)cc1)c1c([nH]c(=S)[nH]c1=O)O2	Pol beta inh 12.6µM, Pol iota inh 1µM, PGK inhibitor inconclusive, Pol eta inh-1 2.24µM, FEN1 inh-1 17.8µM, Pol kappa inh-1 3.98µM | Pol iota confirm 2.67 | Pol eta inh-2 1.69 | FEN1 inh-2 2.13
O=C(NN1C(=O)/C(=C/C=C/c2ccco2)SC1=S)c1ccccc1O	Pol beta inh 1.12µM, Pol iota inh 1.26µM, PGK inhibitor inconclusive, Pol eta inh-1 1.12µM, FEN1 inh-1 11.2µM, Pol kappa inh-1 3.98µM | TbPGK inh 9.19µM | Pol iota confirm 2.67 | Pol eta inh-2 3.38 | FEN1 inh-2 26.9
CC(=O)N1CCN(c2nc(-c3ccco3)c3c(c2C#N)CC(C)(C)SC3)CC1	Pol eta inh-1 inconclusive
CC/C(C)=N/Nc1nc2c(c(=O)[nH]c(=O)n2C)n1CCc1ccccc1	none
CN(c1ccccc1)c1ccc(/C=C(\CCC(=O)O)c2nc3ccccc3s2)cc1[N+](=O)[O-]	Pol beta inh 8.9µM, Pol iota inh 22µM, PGK inhibitor inconclusive, Pol eta inh-1 8.9µM, FEN1 inh-1 inconclusive, Pol kappa inh-1 inconclusive | Pol iota confirm 27 | Pol eta inh-2 67 | FEN1 inh-2 67
COc1ccc(/C=C2/SC(=S)N(c3ccc(S(=O)(=O)Nc4nccs4)cc3)C2=O)cc1	Pol iota inh 22µM, Pol eta inh-1 25µM, FEN1 inh-1 50µM, Pol kappa inh-1 50µM | Pol iota confirm inconclusive | Pol eta inh-2 67 | FEN1 inh-2 60
CCN1/C(=C/C=C/c2oc3ccc(-c4ccccc4)cc3[n+]2CC)Oc2ccc(-c3ccccc3)cc21	Pol beta inh 79µM, Pol iota inh inconclusive, Pol eta inh-1 inconclusive, FEN1 inh-1 32µM, Pol kappa inh-1 inconclusive | Pol iota confirm 30 | Pol kappa inh-2 38 | Pol eta inh-2 21 | FEN1 inh-2 27
c1ccc2nc3c(nc2c1)c1ccccc1n3CCN1CCOCC1	Pol beta inh inconclusive, Pol iota inh inconclusive, FEN1 inh-1 inconclusive | FEN1 inh-2 inconclusive
CSc1nc(N)c2c3c(sc2n1)CN(C)CC3	none
O=C(CC1Nc2cccc3cccc(c23)NC1=O)Nc1ccccc1 (stereo unspecified)	none
O=C1/C(=C\c2cc([N+](=O)[O-])ccc2O)SC(=S)N1Cc1ccc(Cl)cc1	Pol beta inh 3.16µM, Pol iota inh inconclusive, Pol eta inh-1 inconclusive, FEN1 inh-1 22.4µM (no result: PGK inhibitor) | Pol iota confirm 33.6 | Pol eta inh-2 23.9 | FEN1 inh-2 37.9
NS(=O)(=O)c1ccc(N=Nc2c[nH]c(=O)c(O)c2)cc1	Pol beta inh inconclusive, Pol iota inh 14.1µM, PGK inhibitor inconclusive, Pol eta inh-1 22.4µM, FEN1 inh-1 inconclusive, Pol kappa inh-1 inconclusive | TbPGK inh 18.3µM | Pol eta inh-2 53.6 | FEN1 inh-2 inconclusive
Cc1ccc(-n2nc3c(=O)n(CC(=O)NCc4cccs4)nc(C)c3c2C)cc1	none
COc1ccc(OC)c(CCNC(=O)CCCn2c(=O)c3cccn3c3ccccc32)c1	none
O=[N+]([O-])c1cc2ccccc2c(O)c1O	PGK inhibitor inconclusive, Pol eta inh-1 4.47µM (no result: Pol beta inh, Pol iota inh, FEN1 inh-1, Pol kappa inh-1) | Pol iota confirm 11.9 | Pol kappa inh-2 2.12 | Pol eta inh-2 7.57 | FEN1 inh-2 15.1
CCCSCCCNC(=O)C1CCN(C(=O)c2cnn(-c3ccccc3)c2-n2cccc2)CC1	none
COc1cccc(NS(=O)(=O)c2ccc(S(=O)(=O)N3CCCC3)cc2)c1	none (no result: Pol beta inh)
O=c1cc2c(=O)oc3cc(O)c(O)oc3c2c(O)c1O	Pol beta inh 0.355µM, Pol iota inh 1.12µM, PGK inhibitor inconclusive, Pol eta inh-1 0.708µM, FEN1 inh-1 7.08µM, Pol kappa inh-1 2.82µM | TbPGK inh inconclusive | Pol iota confirm 1.06 | Pol kappa inh-2 0.947 | Pol eta inh-2 1.2 | FEN1 inh-2 8.49
O=C(O)C(Cc1ccccc1)N1C(=O)/C(=C/C=C/c2ccco2)SC1=S (stereo unspecified)	Pol beta inh 1.58µM, Pol iota inh 1.12µM, PGK inhibitor 12.6µM, Pol eta inh-1 1.41µM, FEN1 inh-1 11.2µM, Pol kappa inh-1 3.16µM | TbPGK inh 5.8µM | Pol iota confirm 2.99 | Pol eta inh-2 3.38 | FEN1 inh-2 26.9
Cc1ccc(CN2C(=O)N/C(=C\c3ccc(-c4ccc(C(=O)O)cc4C)o3)C2=O)cc1	Pol beta inh 20µM, PGK inhibitor inconclusive, Pol eta inh-1 17.8µM, FEN1 inh-1 44.7µM, Pol kappa inh-1 79.4µM | Pol iota confirm 21.2 | Pol eta inh-2 26.9 | FEN1 inh-2 75.7
COc1ccc(/C=N/Nc2cc(C)nc3ccc(Br)cc23)cc1	FEN1 inh-1 inconclusive | FEN1 inh-2 inconclusive
CCS(=O)(=O)c1ccc(N=Nc2ccc(O)c3ncccc23)c(OC)c1	none
Oc1ccc(C2=Nn3c(nnc3-c3ccco3)SC2)cc1O	Pol beta inh 3.98µM, Pol iota inh 2.24µM, PGK inhibitor inconclusive, Pol eta inh-1 3.16µM, FEN1 inh-1 50.1µM, Pol kappa inh-1 20µM | TbPGK inh 5.8µM | Pol iota confirm 26.7 | Pol eta inh-2 19 | FEN1 inh-2 42.6
CC(C)Oc1ccc(CNS(=O)(=O)c2ccc(-c3cc(C(F)(F)F)on3)s2)cc1	none
O=C(O)c1ccc(-n2cccc2/C=N\NC(=O)c2cc3cc(Br)ccc3o2)cc1	Pol beta inh inconclusive, Pol iota inh 7.1µM, PGK inhibitor inconclusive, Pol eta inh-1 3.2µM, FEN1 inh-1 inconclusive, Pol kappa inh-1 14µM | TbPGK inh 9.2µM | Pol iota confirm 3 | Pol eta inh-2 5.4 | FEN1 inh-2 inconclusive
C=C1C=C(C(F)F)n2ncc(C(=O)NC(C)CC)c2N1 (stereo unspecified)	none (no result: Pol beta inh, PGK inhibitor, Pol eta inh-1)
O=C1C=CC(=O)c2c(O)c(N3CCN(CCOCCO)CC3)c(Br)c(O)c21	Pol iota inh inconclusive, PGK inhibitor inconclusive, Pol eta inh-1 0.79µM, FEN1 inh-1 32µM, Pol kappa inh-1 28µM (no result: Pol beta inh) | Pol iota confirm 2.1 | Pol kappa inh-2 3 | Pol eta inh-2 7.6 | FEN1 inh-2 34

Compound activity (PubChem)
